Seven sequences from PMC7862700, “An all-to-all approach to the identification of sequence-specific readers for epigenetic DNA modifications on cytosine” can be followed below.

Assay in all cases: DAPPL (digital affinity profiling via proximity ligation, sequencing); 10 mM Tris-HCl pH 7.5, 50 mM NaCl, 1 mM DTT, 4% glycerol, room temperature, 30 min; GST-TFs on glutathione beads, 16-mer random dsDNA library, 0.1% formaldehyde crosslink after washing; high values mean tight binding
Holding throughout (conditions): protein: recombinant; tags: N-terminal GST; dsDNA, one strand shown

The target in one test is T1, FLI1 (Homo sapiens, UniProt Q01543 1-452).
T1 sequence: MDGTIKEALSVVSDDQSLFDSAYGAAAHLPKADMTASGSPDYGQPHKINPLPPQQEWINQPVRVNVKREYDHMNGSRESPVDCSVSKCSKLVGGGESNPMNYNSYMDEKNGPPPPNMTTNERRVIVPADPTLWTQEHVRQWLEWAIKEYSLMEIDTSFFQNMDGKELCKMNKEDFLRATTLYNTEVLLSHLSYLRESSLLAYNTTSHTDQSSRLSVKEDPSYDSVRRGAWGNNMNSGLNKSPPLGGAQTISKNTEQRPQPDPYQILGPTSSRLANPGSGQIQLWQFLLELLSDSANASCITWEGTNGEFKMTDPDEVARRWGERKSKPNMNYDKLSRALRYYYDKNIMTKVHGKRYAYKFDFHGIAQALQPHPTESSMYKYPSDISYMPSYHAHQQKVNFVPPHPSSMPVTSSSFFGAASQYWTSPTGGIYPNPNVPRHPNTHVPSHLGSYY
A digest of the protocol:
(§1)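 In yeast, human transcription factors were expressed with a GST fusion, then pulled down on glutathione beads and given DNA barcodes. Pooled with a tag-only sample, they were exposed to 200 nmole of a 16-mer random double-stranded DNA library (Tris/NaCl/DTT/glycerol buffer, room temperature, 30 min), washed, crosslinked with 0.1% formaldehyde, proximity-ligated using BsaI/T4 ligase for 1 h at 37 °C, PCR-amplified and read on an Illumina NextSeq500. Each hexamer's frequency of reads for a factor, divided by the matching frequency for the tag-only sample, gives the binding signal.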

The target of a further test is T2, ELK1 (Homo sapiens, UniProt P19419 1-428).
T2 sequence: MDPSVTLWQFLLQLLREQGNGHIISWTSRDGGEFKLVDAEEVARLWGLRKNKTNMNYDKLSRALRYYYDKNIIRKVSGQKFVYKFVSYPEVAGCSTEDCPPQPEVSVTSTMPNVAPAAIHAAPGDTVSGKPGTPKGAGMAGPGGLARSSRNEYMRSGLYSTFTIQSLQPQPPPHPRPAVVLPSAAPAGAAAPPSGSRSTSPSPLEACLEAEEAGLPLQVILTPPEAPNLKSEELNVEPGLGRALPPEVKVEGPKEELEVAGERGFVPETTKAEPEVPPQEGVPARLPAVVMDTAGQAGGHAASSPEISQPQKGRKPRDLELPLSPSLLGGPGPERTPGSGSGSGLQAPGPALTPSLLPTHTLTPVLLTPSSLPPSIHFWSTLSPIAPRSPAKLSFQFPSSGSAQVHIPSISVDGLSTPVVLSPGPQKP
A digest of the protocol:
as §1

A further test has as its target T3, GABPA (Homo sapiens, UniProt Q06546 1-454).
T3 sequence: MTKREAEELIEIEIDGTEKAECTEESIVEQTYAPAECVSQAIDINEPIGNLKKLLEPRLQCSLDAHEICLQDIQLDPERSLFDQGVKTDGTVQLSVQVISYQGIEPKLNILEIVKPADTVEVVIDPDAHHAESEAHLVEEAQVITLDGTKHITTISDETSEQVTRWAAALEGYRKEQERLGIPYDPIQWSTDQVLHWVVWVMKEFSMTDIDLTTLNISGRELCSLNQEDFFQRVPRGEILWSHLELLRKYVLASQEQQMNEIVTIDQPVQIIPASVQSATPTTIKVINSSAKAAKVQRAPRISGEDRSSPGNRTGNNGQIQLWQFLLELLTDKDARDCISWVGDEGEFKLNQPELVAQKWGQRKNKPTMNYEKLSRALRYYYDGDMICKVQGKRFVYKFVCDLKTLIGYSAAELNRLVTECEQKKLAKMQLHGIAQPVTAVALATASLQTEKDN
A digest of the protocol:
as §1

In a further test the target is T4, ERG (Homo sapiens, UniProt P11308 1-479).
T4 sequence: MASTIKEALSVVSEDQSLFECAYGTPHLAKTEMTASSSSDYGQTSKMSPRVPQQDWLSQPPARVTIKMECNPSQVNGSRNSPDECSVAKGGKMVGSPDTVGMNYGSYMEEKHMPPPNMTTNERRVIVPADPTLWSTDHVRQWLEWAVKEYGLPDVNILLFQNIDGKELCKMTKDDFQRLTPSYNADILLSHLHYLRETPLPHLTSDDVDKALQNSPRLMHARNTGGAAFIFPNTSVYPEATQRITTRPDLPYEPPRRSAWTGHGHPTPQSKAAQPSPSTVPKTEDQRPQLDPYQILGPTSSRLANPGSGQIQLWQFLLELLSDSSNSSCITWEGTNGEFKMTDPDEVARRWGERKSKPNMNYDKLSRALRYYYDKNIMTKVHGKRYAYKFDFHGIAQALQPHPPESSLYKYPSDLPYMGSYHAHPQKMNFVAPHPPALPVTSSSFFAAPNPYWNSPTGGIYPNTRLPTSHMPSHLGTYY
A digest of the protocol:
as §1

A further test concerns the target ELF1 (Homo sapiens, UniProt P32519 1-619). A digest of the protocol: as §1
For a further test, the target named is T5, EHF (Homo sapiens, UniProt Q9NZC4 1-300).
T5 sequence: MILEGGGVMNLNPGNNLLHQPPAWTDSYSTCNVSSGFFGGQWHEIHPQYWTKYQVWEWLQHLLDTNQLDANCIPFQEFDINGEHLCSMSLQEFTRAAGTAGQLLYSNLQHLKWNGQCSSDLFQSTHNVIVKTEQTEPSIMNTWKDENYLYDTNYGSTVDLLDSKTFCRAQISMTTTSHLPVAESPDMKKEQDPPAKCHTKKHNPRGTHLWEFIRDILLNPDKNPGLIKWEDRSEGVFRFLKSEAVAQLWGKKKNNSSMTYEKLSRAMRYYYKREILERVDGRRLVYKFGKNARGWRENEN
A digest of the protocol: as §1

Another test concerns the target SPI1 (Homo sapiens, UniProt P17947 1-270). A digest of the protocol: as §1
Another test deals with SPIB (Homo sapiens, UniProt Q01892 1-262). A digest of the protocol:
as §1

Another test concerns the target T6, ELK3 (Homo sapiens, UniProt P41970 1-407).
T6 sequence: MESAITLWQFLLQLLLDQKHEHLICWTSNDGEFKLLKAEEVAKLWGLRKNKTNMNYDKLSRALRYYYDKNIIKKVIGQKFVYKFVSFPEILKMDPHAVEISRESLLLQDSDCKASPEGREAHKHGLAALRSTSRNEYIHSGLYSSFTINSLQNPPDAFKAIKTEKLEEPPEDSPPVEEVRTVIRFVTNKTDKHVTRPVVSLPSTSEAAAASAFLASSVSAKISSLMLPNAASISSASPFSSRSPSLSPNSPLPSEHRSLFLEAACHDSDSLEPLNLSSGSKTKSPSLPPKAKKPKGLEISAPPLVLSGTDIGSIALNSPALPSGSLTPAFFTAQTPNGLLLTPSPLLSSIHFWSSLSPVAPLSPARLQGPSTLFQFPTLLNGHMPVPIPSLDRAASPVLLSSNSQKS
In a few lines:
as §1

Chain of ELF1 (P32519 whole entry): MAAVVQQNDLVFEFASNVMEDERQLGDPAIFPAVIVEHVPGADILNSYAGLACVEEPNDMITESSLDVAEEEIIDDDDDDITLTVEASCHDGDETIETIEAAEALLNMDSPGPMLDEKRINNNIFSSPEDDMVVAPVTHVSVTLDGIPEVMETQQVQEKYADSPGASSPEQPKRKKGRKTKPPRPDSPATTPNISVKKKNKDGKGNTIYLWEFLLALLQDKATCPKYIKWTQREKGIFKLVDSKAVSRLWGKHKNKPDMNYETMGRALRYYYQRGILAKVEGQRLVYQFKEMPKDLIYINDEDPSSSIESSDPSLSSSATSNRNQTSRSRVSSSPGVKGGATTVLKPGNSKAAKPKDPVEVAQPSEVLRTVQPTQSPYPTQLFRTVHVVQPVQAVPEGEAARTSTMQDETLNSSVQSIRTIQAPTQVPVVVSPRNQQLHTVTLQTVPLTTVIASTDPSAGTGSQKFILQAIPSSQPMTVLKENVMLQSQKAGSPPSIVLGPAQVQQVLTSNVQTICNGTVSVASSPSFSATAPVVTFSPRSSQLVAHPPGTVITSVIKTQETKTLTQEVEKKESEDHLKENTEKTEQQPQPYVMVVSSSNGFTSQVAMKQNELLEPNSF
Chain of SPIB (Q01892 whole entry): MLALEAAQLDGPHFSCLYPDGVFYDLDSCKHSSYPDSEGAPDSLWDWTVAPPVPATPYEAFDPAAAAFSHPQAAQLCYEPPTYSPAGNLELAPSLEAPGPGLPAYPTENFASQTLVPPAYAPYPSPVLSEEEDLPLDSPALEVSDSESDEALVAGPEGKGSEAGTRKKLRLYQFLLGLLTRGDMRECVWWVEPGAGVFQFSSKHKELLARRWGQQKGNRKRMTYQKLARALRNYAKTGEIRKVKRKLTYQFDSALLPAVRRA

As for TTAACG, the binding signal was 1.12 fold enrichment (6-mer frequency, TF over GST control) in the test with FLI1; 1.17 fold enrichment (6-mer frequency, TF over GST control) in the test with ELK1; 1.21 fold enrichment (6-mer frequency, TF over GST control) with GABPA; 1.17 fold enrichment (6-mer frequency, TF over GST control) with ERG; 1.23 fold enrichment (6-mer frequency, TF over GST control) with ELF1; 1.15 fold enrichment (6-mer frequency, TF over GST control) in the test with EHF. Moreover, the binding signal with SPI1 was 1.26 fold enrichment (6-mer frequency, TF over GST control); in the test with SPIB it was 1.26 fold enrichment (6-mer frequency, TF over GST control); with ELK3 it was 1.32 fold enrichment (6-mer frequency, TF over GST control).
Consider CTGATA, for which the binding signal with FLI1 is 1.15 fold enrichment (6-mer frequency, TF over GST control); with ELK1 it was 1.17 fold enrichment (6-mer frequency, TF over GST control); in the test with GABPA, 1.27 fold enrichment (6-mer frequency, TF over GST control); with ERG it was 1.1 fold enrichment (6-mer frequency, TF over GST control); with ELF1, 1.21 fold enrichment (6-mer frequency, TF over GST control); with EHF, 1.26 fold enrichment (6-mer frequency, TF over GST control). Moreover, the binding signal was 1.28 fold enrichment (6-mer frequency, TF over GST control) with SPI1; 1.32 fold enrichment (6-mer frequency, TF over GST control) with SPIB; 1.24 fold enrichment (6-mer frequency, TF over GST control) with ELK3.
Turning to CTCACG, the binding signal is 1.36 fold enrichment (6-mer frequency, TF over GST control) in the test with FLI1; 1.33 fold enrichment (6-mer frequency, TF over GST control) with ELK1; 1.33 fold enrichment (6-mer frequency, TF over GST control) with GABPA; 1.33 fold enrichment (6-mer frequency, TF over GST control) in the test with ERG; 1.25 fold enrichment (6-mer frequency, TF over GST control) in the test with ELF1; 1.31 fold enrichment (6-mer frequency, TF over GST control) in the test with EHF. Further, the binding signal was 1.22 fold enrichment (6-mer frequency, TF over GST control) with SPI1; 1.32 fold enrichment (6-mer frequency, TF over GST control) with SPIB; 1.41 fold enrichment (6-mer frequency, TF over GST control) in the test with ELK3.
Take CAATAC: the binding signal in the test with FLI1 was 1.25 fold enrichment (6-mer frequency, TF over GST control); with ELK1, 1.29 fold enrichment (6-mer frequency, TF over GST control); with GABPA it was 1.23 fold enrichment (6-mer frequency, TF over GST control); in the test with ERG it was 1.23 fold enrichment (6-mer frequency, TF over GST control); in the test with ELF1, 1.24 fold enrichment (6-mer frequency, TF over GST control); in the test with EHF, 1.2 fold enrichment (6-mer frequency, TF over GST control). For the same sequence, the binding signal with SPI1 is 1.25 fold enrichment (6-mer frequency, TF over GST control); in the test with SPIB, 1.17 fold enrichment (6-mer frequency, TF over GST control); in the test with ELK3 it was 1.28 fold enrichment (6-mer frequency, TF over GST control).
In the case of TGTCTT, the binding signal with FLI1 was 1.29 fold enrichment (6-mer frequency, TF over GST control); with ELK1, 1.2 fold enrichment (6-mer frequency, TF over GST control); with GABPA, 1.38 fold enrichment (6-mer frequency, TF over GST control); in the test with ERG it was 1.34 fold enrichment (6-mer frequency, TF over GST control); with ELF1, 1.35 fold enrichment (6-mer frequency, TF over GST control); in the test with EHF, 1.31 fold enrichment (6-mer frequency, TF over GST control). The binding signal was 1.2 fold enrichment (6-mer frequency, TF over GST control) with SPI1; 1.26 fold enrichment (6-mer frequency, TF over GST control) with SPIB; 1.38 fold enrichment (6-mer frequency, TF over GST control) in the test with ELK3.
Consider ACTCCG, for which the binding signal in the test with FLI1 is 1.48 fold enrichment (6-mer frequency, TF over GST control); with ELK1, 1.5 fold enrichment (6-mer frequency, TF over GST control); with GABPA it was 1.58 fold enrichment (6-mer frequency, TF over GST control); with ERG, 1.43 fold enrichment (6-mer frequency, TF over GST control); with ELF1, 1.48 fold enrichment (6-mer frequency, TF over GST control); with EHF, 1.42 fold enrichment (6-mer frequency, TF over GST control). Also, the binding signal was 1.45 fold enrichment (6-mer frequency, TF over GST control) in the test with SPI1; 1.44 fold enrichment (6-mer frequency, TF over GST control) with SPIB; 1.56 fold enrichment (6-mer frequency, TF over GST control) with ELK3.
For the sequence CTATTC, the binding signal is 1.33 fold enrichment (6-mer frequency, TF over GST control) in the test with FLI1; 1.34 fold enrichment (6-mer frequency, TF over GST control) with ELK1; 1.34 fold enrichment (6-mer frequency, TF over GST control) with GABPA; 1.35 fold enrichment (6-mer frequency, TF over GST control) in the test with ERG; 1.42 fold enrichment (6-mer frequency, TF over GST control) with ELF1; 1.42 fold enrichment (6-mer frequency, TF over GST control) with EHF. In addition, the binding signal was 1.29 fold enrichment (6-mer frequency, TF over GST control) with SPI1; 1.23 fold enrichment (6-mer frequency, TF over GST control) with SPIB; 1.13 fold enrichment (6-mer frequency, TF over GST control) with ELK3.
